# Data as given in the supplement of paper PMC10338343.
# ± gives the standard deviation. Whole data set: some 8,200 sequences, median “pre-steady-state target cleavage rate” near 0.024, cut for the highest 2% near 1.3. The sample as a whole holds a higher share of the highest values than the screen did.
# Tested on: MIWI (PIWIL1) piRISC loaded with L1MC piRNA (30 nt)
# Experiment: pre-steady-state target cleavage rate (min^-1); MIWI and MILI are mouse PIWI proteins and EfPiwi is from a freshwater sponge; tags in brackets are library labels; higher = faster piRNA-guided slicing of the target
# Settings: guide: L1MC piRNA 5'p-UAACUAAAUACUAUGCAAGCUGUAGGUCCU
# How it was run: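 With or without 500 nM GTSF1 partner protein, 1 nM active affinity-purified piRISC carrying one synthetic guide was mixed with 0.1 nM transcribed, DNA-blocked target RNA library in HEPES–potassium acetate buffer at 33 °C for 0–8 or 0–960 min. Uncleaved targets were sequenced and normalised to depth and to weakly complementary targets, three trials were pooled, and k3 was capped at 0.0001 min^-1. The pre-steady-state cleavage rate came from a burst-and-steady-state fit.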
# [1] = auxiliary factor: 500 nM mouse GTSF1
# [2] = auxiliary factor: none (no GTSF1)
Sequence,pre-steady-state target cleavage rate [1],pre-steady-state target cleavage rate [2]
AGGACCUACAGCUUGCAUAGUAUUAUAGUUA,1.05 ± 0.078,0.0707 ± 0.015
UCGAGCUACAGCUUGCAUAGUAUUUAGAAA,0.407 ± 0.039,0.0061 ± 0.0023
UCCACCUACAGCUUGCUAUGUAUUUAGAAA,0.00878 ± 0.0045,
UCCUGGAUGUCGAACGUAACUAUUUACUUA,< 0.0001,
UCCUCCUCAGCUUGCAUAGUAUUUAGUUA,1.05 ± 0.027,0.0482 ± 0.009
UCCACCUACAGCUUGCAUACUAUAUAGUUA,0.178 ± 0.022,0.0112 ± 0.003
AGGACCAACAGCUUGCAUAGUAUAUAGUUA,0.775 ± 0.054,0.0604 ± 0.013
UCGACCUACAGUUGCAUAGUAUUUAGUUA,0.955 ± 0.065,0.00747 ± 0.0023
ACGUCCUACAGCUUGCAUAGUAUUUAGUUA,1.52 ± 0.055,0.0835 ± 0.013
UCCUCCUACAGCUUGCAUUGUAUUUAGUUA,0.952 ± 0.034,0.0245 ± 0.0055
UCCUGGUACAGCUUGCAUAGUAUUUAGCUA,0.00692 ± 0.0039,
ACGACCUACAGCUUGCUUAGUAUUUAGUUA,1.57 ± 0.074,0.0527 ± 0.013
AGGACCUACAGCUUCGCAUAGUAUUUAGUUA,1.27 ± 0.071,0.0296 ± 0.0087
UCGACCUACUGCUUGCAAAGUAUUUAGUUA,1.33 ± 0.037,0.051 ± 0.01
UCCACCUUCAGCUUGCAUAGUAUUUAGUAA,0.628 ± 0.038,0.0237 ± 0.0045
UCGACCUACAGCUUGCUUAGUAUAUAGUUA,0.879 ± 0.063,0.0168 ± 0.004
AGGACCUACAGCUUGCAUAGUAUUUAGUUC [g2:g30:cont:t1C],0.664 ± 0.055,0.0568 ± 0.01
UCCUGGAUGAGCUAGCAUAGUAUAUAGUUA,0.194 ± 0.031,0.00454 ± 0.0041
UGGACCUACAGCUUGCUUAGUAUUUAGUUA,1.56 ± 0.094,0.0426 ± 0.011
UCCACCUACAGCUUGGUAAGUAUUUAGUUA,0.0619 ± 0.011,
UCCUGGUACAGCUUGCAUAGUAUUUAGUCUA,0.0829 ± 0.026,0.00718 ± 0.0028

Sequence,pre-steady-state target cleavage rate [1],pre-steady-state target cleavage rate [2]
UCCUCCUACCGCUUGCAUAGUAUUUAGUUA,1.34 ± 0.062,0.0565 ± 0.0099
UCCACCUACAGCUUGCAUAGUAUUUAGUUUA,0.907 ± 0.047,0.0632 ± 0.014
UCCUGGAUCAGCUUGCAUAGUAUUUAGUUU [g2:g22:cont:t1U],1.54 ± 0.089,0.0667 ± 0.016
UGGACCUACAGCAUGCUUAGUAUUUAGUUA,0.877 ± 0.056,0.0147 ± 0.0037
UCCUGCUACAGCUUGCAUUAGUAUUUAGUUA,0.0188 ± 0.0083,
UCCUGGUCCAGCUUGCAUAGUAUUUAGUUA,0.717 ± 0.055,0.0383 ± 0.0079
UCCUGGAUCAGCUUGAUAGUAUUUAGUUA,0.0664 ± 0.007,0.00393 ± 0.0017
UCCACCUAGUGCUUGCAUAGUAUUUUCAAA,0.0568 ± 0.012,
UCCUGGAUGUCGUGCAUAGUAUUUAGUUA,0.031 ± 0.0083,0.00348 ± 0.0032
UCCUCGUACAGCUUGCUUAGUAUUUAGUUA,1.51 ± 0.069,0.0419 ± 0.0089
UGGACCUACAGCUUGCAUAGUAUUUUAGUUA,1.38 ± 0.079,0.0467 ± 0.012
AGGACCUACACCUUGCAUAGUAUUUAGUUA,1.17 ± 0.037,0.0855 ± 0.015
UCCUGGAUGUGCUUGGAUAGUAUAUAGUUA,0.0799 ± 0.017,0.0106 ± 0.0049
UCCUGGAACAGCUUGCAUAGUUUAUAGUUA,0.0662 ± 0.011,0.0101 ± 0.003
UGGACCUACAGCUUCGCAUAGUAUUUAGUUA,1.43 ± 0.1,0.0229 ± 0.0062
UGCACCUACAGCUAGCAUAGUAUUUAGUUA,1.22 ± 0.097,0.0194 ± 0.0043
UCGACCCACAGCUUGCAUAGUAUUUAGUUA,1.19 ± 0.044,0.0644 ± 0.011
UGGACCUACAGCUUGAUAGUAUUUAGUUA,1.03 ± 0.096,0.0103 ± 0.003
UCCACCUACACCUUGCAUAGAAUUUAGUUA,0.337 ± 0.066,0.0107 ± 0.003
UCGACCUACAGCUACCAUAGUAUUUAGUAA,0.355 ± 0.037,
UCCACCUACAGUUUGCAUAGUAUUUAGUUA,0.892 ± 0.072,0.0474 ± 0.0076

Sequence,pre-steady-state target cleavage rate [1],pre-steady-state target cleavage rate [2]
UCCUGGAUGUGCUUGCAUAGUAUUUAGGUUA,0.191 ± 0.02,0.0232 ± 0.0058
UGGACCUACAGCUUGCAUAGUAUUUAGUUC [g2:g29:cont:t1C],1.14 ± 0.068,0.0625 ± 0.012
UCGACCAACAGCUUGGAUAGUAUUUAGUUA,1.67 ± 0.045,0.0693 ± 0.011
UCCUGGAUGUCCUUUCAUAGUAUUUAGUUA,0.0134 ± 0.004,
UCCUCCUACAGCUUGGAUAGUAUUUAGUUA,1.44 ± 0.045,0.0511 ± 0.0092
UCCUCCUACAGCUUGCAUUGUAUUAAGUUA,0.309 ± 0.026,0.00813 ± 0.0024
AGGACCUACAGCUUGCAUAGUUUUUAGAUA,0.259 ± 0.034,0.0189 ± 0.0055
UCGUCCUACUGCUUGCAUAGUAUUUAGUUA,1.14 ± 0.048,0.0572 ± 0.0094
AGGACCUACAGCUUGCAUACAUUUUAGUUA,0.0106 ± 0.0061,
AGGACCUACAGCUUGCAUAGUAUUUAGUUA [g2:g30:cont:t1A],1.35 ± 0.057,0.0941 ± 0.015
UGGACCUACAGCAAGCAUAGUAUUUACAAA,0.273 ± 0.051,
UCGACCUACAGCUUGCAUAGUUAUUACAAA,0.115 ± 0.035,
UCCUGGAACAGUUGCAUAGUAUUUAGUUA,0.337 ± 0.022,0.00545 ± 0.0021
AGGACCUACAGCUGCAUAGUAUUUAGUUA,1.15 ± 0.068,0.0107 ± 0.0029
UCCUGGAUGAGCAUGGAUAGUAUUUAGUUA,0.475 ± 0.042,0.0081 ± 0.0031
UCGACCUACAGCUUGCCUAGUAUUUAGUUA,1.14 ± 0.046,0.0457 ± 0.0085
UCCUCCUACCAGCUUGCAUAGUAUUUAGUUA,1.15 ± 0.055,0.0479 ± 0.011
UCGACCUGACAGCUUGCAUAGUAUUUAGUUA,1.25 ± 0.057,0.0632 ± 0.011
UCGACCUACAGCUUGCAUAGUAUUUAGUUC [g2:g28:cont:t1C],1.22 ± 0.045,0.0714 ± 0.013
